Assay results reported in PubChem BioAssay AID2107 (National Center for Advancing Translational Sciences (NCATS), 2009).
Out of some 240,000 compounds screened, about 20 (0.008%) were called active. Roughly 1% stayed inconclusive and do not appear here. Calls come from the whole dose curve; as a rule, active = well fitted inhibition curve with a large enough effect; inconclusive = small, poorly fitted or top-dose-only effect, or effect the other way; inactive = flat fitted curve, though single readings scatter. Not all results are given here.

biological target: Alpha-galactosidase A (Homo sapiens) (UniProt P06280); assay: qHTS Assay for Inhibitors and Activators of Human alpha-Galactosidase From Spleen Homogenate; conditions: 4MU-alpha-Gal fluorescence, 40 min; series mostly up to 80 µM;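 note: 0% = enzyme with vehicle and -100% = no enzyme basal signal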
Text: NIH Chemical Genomics Center [NCGC] NIH Molecular Libraries Probe Production Centers Network [MLPCN] MLPCN Grant: R03 MH084842-01 Assay Submitter (PI): Wei Zheng NCGC Assay Overview: Alpha-galactosidase is a homodimeric glycoprotein that hydrolyzes the terminal alpha-galactosyl moieties from glycolipids and glycoproteins. Deficiency of this enzyme results in Fabry Disease with progressive accumulation of globotriaosylceramide and other glycosphingolipids in vascular endothelial cells that causes renal failure, myocardial infarction and stroke, and premature death in patients. It has been reported that the improper folding and trafficking of alpha-galactosidase resulting from genetic mutations may account for a significant number of Fabry patients. […] We optimized this alpha-galactosidase assay in 1536-well plate format for identification of novel small molecule inhibitors or activators with structures other than the sugar analogs in order to develop new pharmacological chaperones. In particular, this assay is directed towards discovering compounds active in more natural setting, tissue homogenate, that may have been missed by screens of the purified enzyme under more stringent conditions.
NCGC Assay Protocol Summary: This is a fluorogenic enzyme assay with 4-methylumbelliferyl-alpha-D-galactopyranoside as the substrate and human spleen homogenate containing alpha-galactosidase as the enzyme preparation. Upon hydrolysis of this fluorogenic substrate, the resulting product, 4-methylumbelliferone (which excites at 365 nm and emits at 440 nm) can be detected by a fluorescence plate reader. Data were normalized to the controls for basal activity (without enzyme) and 100% activity (with enzyme). The AC50 values were determined from concentration-response data modeled with the standard Hill equation. Assay buffer: 50 mM citric acid (titrated with potassium phosphate to pH 5.0), 0.01% Tween-20 (pH 5.0 is an optimal condition for this enzyme assay) 1536-well assay protocol for the alpha-galactosidase from human spleen homogenate: (1) Add 2 ul/well spleen homogenate (1 ug) (2) Add 23 nL compounds in DMSO solution. The final titration was 0.5 nM to 58 uM. (3) Add 2 ul of substrate (1 mM final) (4) Incubate at 37C for 40 min (5) Add 2 ul stop solution (1M NaOH and 1M Glycine mixture, pH 10) (6) Detect the assay plate in a ViewLux plate reader (PerkinElmer) with Ex=365 nm and Em=440nm. Keywords: Alpha-galactosidase, Fabry Disease, pharmacological chaperone, chaperone therapy, high throughput screening, alpha- galactosidase inhibitor, MLSMR, MLSCN, NIH Roadmap, qHTS and NCGC

Alpha-galactosidase A (Homo sapiens), sequence (P06280 32-429 limits assumed): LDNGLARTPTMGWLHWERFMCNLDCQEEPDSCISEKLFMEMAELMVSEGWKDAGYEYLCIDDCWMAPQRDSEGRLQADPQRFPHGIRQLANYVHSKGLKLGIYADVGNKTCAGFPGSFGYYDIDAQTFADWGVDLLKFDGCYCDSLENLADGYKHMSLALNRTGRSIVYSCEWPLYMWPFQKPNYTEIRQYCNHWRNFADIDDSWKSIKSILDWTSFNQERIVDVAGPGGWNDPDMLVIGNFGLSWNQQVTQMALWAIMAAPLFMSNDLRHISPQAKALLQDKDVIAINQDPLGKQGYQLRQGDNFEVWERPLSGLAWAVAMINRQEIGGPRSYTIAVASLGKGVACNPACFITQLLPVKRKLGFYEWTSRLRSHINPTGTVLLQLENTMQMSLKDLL

Activity change, negative = inhibition, inactive:
CSc1ccc(S(=O)(=O)Nc2cccc(F)c2)cc1
COC(=O)c1ccc(C(NC(=O)OCc2ccccc2)/C(F)=C/[C@@H](C)C(=O)O)cc1 (stereo not given in full)
Cc1ccc(-c2csc(N(Cc3ccco3)C(=O)c3cccs3)n2)cc1
O=C(Nc1cc(C(=O)Nc2ccc(S(=O)(=O)O)cc2)cc(C(=O)Nc2ccc(S(=O)(=O)O)cc2)c1)Nc1cc(C(=O)Nc2ccc(S(=O)(=O)O)cc2)cc(C(=O)Nc2ccc(S(=O)(=O)O)cc2)c1
Cc1ccccc1OCCC(=O)OCC(=O)NC(C)c1ccccc1 (stereo not given)
CC[C@H](C)[C@H](NC(=O)[C@H](Cc1ccc(O)cc1)NC(=O)[C@@H](NC(=O)[C@H](CCCN=C(N)N)NC(=O)[C@@H](N)CC(=O)O)C(C)C)C(=O)N[C@@H](Cc1cnc[nH]1)C(=O)N1CCC[C@H]1C(=O)N[C@@H](Cc1ccccc1)C(=O)O
CC(=O)Nc1ccc(S(=O)(=O)N2N=NC3C2C2CC4C3(CN(C(=O)OC(C)(C)C)S4(=O)=O)O2)cc1 (stereo not given)
CSCCC(NC(=O)c1cc([N+](=O)[O-])cc([N+](=O)[O-])c1)c1nc2ccccc2[nH]1 (stereo not given)
CCOc1c2ccc(C(=O)NC3CCCc4ccccc43)cc2nn1CC (stereo not given)
Cc1cc(C)c(NC(=O)C[N+](C)(C)CC(O)COc2cccc3ccccc23)c(C)c1 (stereo not given)
CCOC(=O)Cc1csc(SCc2cc(=O)oc3cc(O)ccc23)n1
CC1(C)CC(=O)c2cnc3nc4ccccc4n3c2C1
COCC1CCCN(Cc2cn[nH]c2-c2cc3ccccc3o2)C1 (stereo not given)
Cc1cc(Cl)ccc1C(=O)C1CCCN(C(=O)CCN2CCCO2)C1 (stereo not given)
CC(C)Cn1c(N)c(C(=O)COC(=O)CN2C(=O)C3CC=CCC3C2=O)c(=O)n(C)c1=O (stereo not given)
O=C(NNc1ccccc1Cl)C(O)(c1cccc(C(F)(F)F)c1)c1cccc(C(F)(F)F)c1
O=C(NCc1ccccn1)[C@]1(C(F)(F)F)C[C@H](CCc2ccccc2)CCCO1
Cc1cccc(C)c1N1CCN(S(=O)(=O)N2CCCCC2)CC1
Cc1cccc2nc(CSc3nc4[nH]ncc4c(=O)n3-c3cccc(Cl)c3)cc(=O)n12
N#Cc1ncc(C(F)(F)F)cc1Oc1cccnc1
CNC(=O)[C@]1(C(F)(F)F)C[C@H](CCc2ccccc2)CCCO1
COc1ccc(C[C@H](C(=O)O)N2C(=O)c3ccc(C(=O)O)cc3C2=O)cc1
Cc1ccccc1N(C(=O)Cc1cccs1)C(C(=O)NC1CCCCC1)c1cn(C)nc1C (stereo not given)
C[C@@H]1O[C@@H](OC[C@H]2O[C@@H](Oc3cc(O)c4c(c3)O[C@H](c3ccc(O)c(O)c3)CC4=O)[C@H](O)[C@@H](O)[C@@H]2O)[C@H](O)[C@H](O)[C@H]1O
CCOC(=O)C1CCN(c2c(Nc3cc(C)cc(C)c3)c(=O)c2=O)CC1
NC(=O)NC(=O)CSc1nc2cc([N+](=O)[O-])ccc2n1-c1cccc(C(F)(F)F)c1
C[C@H]1CCC[C@@]2(C)CCCC[C@]12O
C=C1CCN(C(CC(C)C)C(=O)NCc2cc(OC)c(OC)c(OC)c2)S(=O)(=O)c2ccccc21 (stereo not given)
COc1ccc(C2/C=C\CN(Cc3ccco3)C(C)C(=O)N2Cc2ccc(F)cc2)cc1 (stereo not given)
COc1cc(C2OC(c3cc(OC)c(OC)c(OC)c3)C(C)C2C)cc(OC)c1OC (stereo not given)
COc1ccc(CN(C(=O)CSc2nnc(-c3ccc(OC)c(OC)c3)o2)c2ccc(F)cc2)cc1
C=CCC(C)(O)c1ccco1 (stereo not given)
CCCCCNC(=O)c1cccnc1SCC(=O)Nc1ccccc1OC
CC1(C)CC(N2CCN(C(c3ccccc3)c3ccccc3)CC2)=CC(=[N+]2CCCCC2)C1
COc1ccccc1C(=O)N1CCN=C1SCc1cccnc1
O=C(NCCCn1ccnc1)c1cc(-c2ccccc2)on1
C=C(C)C1CC=C(C)C(O)C1 (stereo not given)
C=CCN1c2ccccc2[C@]23C[C@@H](C(=O)OC)N(S(=O)(=O)c4ccc([N+](=O)[O-])cc4)C2=NC(C(=O)OC)=C(C(=O)OC)[C@H]13 -4.05% [at 17.5 µM]
[O-][n+]1onc2c1CCc1[nH]c(-c3ccccc3)nc1-2
CC(=O)CC(c1ccccc1)C1C(=O)Oc2ccccc2C1=O (stereo not given)
Cc1nn(C)c(C(=O)NNC(=S)NC2CCCCC2)c1Cl
NCCCCC(N)C(=O)O (stereo not given)
Cn1c(SCC(=O)N/N=C/c2ccc(O)c(O)c2)nc2ccccc21
O=c1cc(-c2ccc(O)cc2)oc2c([C@@H]3O[C@H](CO)[C@@H](O)[C@H](O)[C@H]3O)c(O)cc(O)c12
CCN(CC)c1ccc(/C=N/NC(=O)c2cnccn2)c(O)c1
O=C(NCCCO)/C(=C\C=C\c1ccccc1)NC(=O)c1ccccc1Cl
COc1ccc(/C=N/Nc2ncnc3sc4c(c23)CCCC4)cc1O
COc1ccccc1C1C(C#N)=C(N)Oc2c1c(-c1ccccc1)nn2-c1ccccc1 (stereo not given)
CC[C@H](C)[C@H](NC(=O)[C@@H](N)CCC(=O)O)C(=O)N[C@@H](CC(C)C)C(=O)N[C@@H](CC(=O)O)C(=O)N[C@H](C(=O)N1CCC[C@H]1C(=O)N[C@@H](CO)C(=O)N[C@H](C(=O)O)[C@@H](C)O)C(C)C
C[C@]1(C(=O)NCCc2c[nH]c3ccccc23)C=C[C@@H](Cc2ccccc2)N1C(=O)c1ccccc1
CCC1(CC)C(=O)C2=C3C1[C@H](C(=O)OC)C=C(C(=O)OC)C[C@H]3[C@H]1C(=O)N(Cc3ccccc3)C(=O)[C@H]1[C@H]2C (stereo not given in full)
COc1ccc2c3c1O[C@H]1C[C@@H](O)C=C[C@@]31CCN(C)C2
OCCNCc1cccc(OCc2ccccc2Cl)c1
CC1=NN(C(=O)c2ccc(Br)cc2)C(O)(c2ccccc2)C1 (stereo not given)
Cc1ccc(-c2nn(CC(C)(C)C)c3ncnc(N)c23)cc1
COc1ccc(-c2c(C)cc3oc(=O)cc(-c4ccccc4)c3c2C)cc1OC
COC(=O)Cc1csc(/N=C/c2c(O)n(-c3cccc(C(F)(F)F)c3)c(=O)c3ccccc23)n1
C/C(CCN1CCCCc2nc(C)c(C)cc21)=N\O[C@@H](C)c1cn([C@@H]2COC[C@@H]2O)nn1 2.02% [at 17.5 µM]
Cc1nc(C(=O)NCc2ccccc2)sc1C1(C)CC(c2cccnc2)=NO1 (stereo not given)
CCOC(=O)c1cc(C)nc(S(C)(=O)=O)c1C#N
Cc1cc2oc(=O)cc(-c3ccccc3)c2c(C)c1/C=C/c1ccc(F)cc1
CCOc1ccc(NC(=O)COc2ccc(C(=O)NC3CCCc4ccccc43)cc2OC)cc1 (stereo not given)
O=C(COC(=O)c1ccc(Cl)nc1)NCc1ccc2c(c1)OCO2
COc1cc(OC)c2c(C)cc(=O)oc2c1C(CCN1CCCCC1)c1ccc(N(C)C)cc1 (stereo not given)
COCCCNC(=S)NCCNc1nc2cc(C)c(C)cc2cc1C#N
O=C(O)c1ccc(/C=C2/SC(=S)N(c3cccc(C(F)(F)F)c3)C2=O)cc1
CCO[C@@H]1OC(C(=O)NCc2nc3ccccc3[nH]2)=C[C@H](C2CCCCC2)[C@H]1CCCO
C=CCCN(C(Cc1ccccc1)C(=O)OC)S(=O)(=O)c1cc(Br)ccc1Br (stereo not given)
COc1ccc(CN2CCC(=O)c3ccccc3S2(=O)=O)cc1
CCOC(=O)C1=C(C)NC2=C(C(=O)CC(C)(C)C2)C1c1ccsc1 (stereo not given)
O=C(NCC1CC1)C1(C(F)(F)F)C/C(=C\CCO)CCCO1 (stereo not given)
Cc1scc(C(=O)NNC(=S)NCC(C)C)c1C
CCCN1CCC(=O)N(C(CSc2ccc(C)cc2)Cc2ccccc2)CC1 (stereo not given)
Cc1cc(C(=O)OCC(=O)N2c3ccccc3NC(=O)C2(C)C)c(C)n1-c1ccccc1
O=C1/C(=C\c2ccccc2Cl)SC(=S)N1CCC(=O)N1CCCc2ccccc21
COc1cccc(N(C(=O)c2ccn[nH]2)C2(C(=O)Nc3c(C)cccc3C)CCCCC2)c1
OCC1(Cc2ccccc2C(F)(F)F)CCN(Cc2cccc3cnccc23)CC1
C=C1/C(=C\C=C2\CCCC3(C)C2CCC3C(C)/C=C/C(O)C2CC2)CC(O)CC1O (stereo not given)
Cc1noc(C)c1-c1ccc2ncnc(NCc3ccc4[nH]ccc4c3)c2c1
CC(=O)OCC(NC(=O)C(Cc1ccccc1)NC(=O)OC(C)(C)C)C1OC(n2ccc(=O)[nH]c2=O)C(OC(C)=O)C1OC(C)=O (stereo not given)
COc1ccc(C2CC(O)(c3ccccc3)Oc3cc(C)cc(C)c32)cc1 (stereo not given)
Cn1c(N)c(C(=O)COC(=O)/C=C/c2ccc(OC(F)F)cc2)c(=O)n(C)c1=O
COc1ccc(Br)cc1C1C2C=CCC(C)C2C(=O)N1Cc1ccccc1 (stereo not given)
N#CC1=C(N)Oc2c(ccc3cccnc23)C1c1ccncc1 (stereo not given)
COC(=O)C1(C(C)=O)CC2=CC[C@H]3C(=O)N(c4ccccc4)C(=O)[C@H]3[C@@H]2Cc2ccccc2[C@@H]1C[N+](=O)[O-] (stereo not given in full)
N#Cc1ccc(OCc2nnc(-c3ccc([N+](=O)[O-])cc3)o2)cc1
CCOCCOC(=O)C(C)Oc1ccc(Oc2ncc(C(F)(F)F)cc2Cl)cc1 (stereo not given)
CSc1ccccc1N1CCN(CCCCCC(=O)NC2CCCc3ccccc32)CC1 (stereo not given)
Cc1cc(N(C)C)nc(Cl)n1
Cc1cccc(NC(=S)NCCc2ccc(F)cc2)c1C
